{
  "source": "PubChem BioAssay (NCATS)",
  "note": "Values joined by “and” are separate entries in the source; they are usually repeats but may differ in a detail not shown here. Identical values can stand only once. Unmarked numbers belong to inactive results. Active and inactive are the calls of the source. Calls follow the shape of the dose curve; as a rule, active = well fitted activation curve with a large enough effect; inconclusive = small, poorly fitted or top-dose-only effect; inactive = flat fitted curve, though single readings scatter. Potency is read from the fitted curve at half-maximal effect.",
  "data": [
    {"target": "Peroxisome proliferator-activated receptor alpha (Homo sapiens) (UniProt Q07869)", "sequence (Q07869 whole entry, looked up)": "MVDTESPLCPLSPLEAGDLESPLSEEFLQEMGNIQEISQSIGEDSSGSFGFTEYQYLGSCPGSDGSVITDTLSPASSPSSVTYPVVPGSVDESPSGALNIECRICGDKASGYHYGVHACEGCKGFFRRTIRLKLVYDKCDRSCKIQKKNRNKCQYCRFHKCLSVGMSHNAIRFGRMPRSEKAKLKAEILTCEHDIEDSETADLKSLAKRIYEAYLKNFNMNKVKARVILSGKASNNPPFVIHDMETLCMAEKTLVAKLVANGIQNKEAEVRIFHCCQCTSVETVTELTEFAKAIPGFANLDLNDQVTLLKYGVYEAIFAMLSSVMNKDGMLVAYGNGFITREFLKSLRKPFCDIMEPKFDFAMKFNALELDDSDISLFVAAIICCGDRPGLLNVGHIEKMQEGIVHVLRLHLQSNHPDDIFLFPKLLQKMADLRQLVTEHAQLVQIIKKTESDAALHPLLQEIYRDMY", "assay": "qHTS assay for small molecule agonists of the peroxisome proliferator-activated receptor alpha (PPARalpha) signaling pathway (AID 651778); as to max response: % of control where 0% means no effect", "settings": "PathHunter PPARalpha complementation, chemiluminescence, 6 h; max response: active compounds read high", "source_text": "National Center for Advancing Translational Sciences [NCATS]\nNIH Chemical Genomics Center [NCGC]\nU.S. Environmental Protection Agency [EPA]\nNational Institutes of Environmental Health Sciences [NIEHS]\nNational Toxicology Program [NTP]\nThe Peroxisome proliferator-activated receptors (PPARs) are lipid-activated transcription factors of the nuclear receptor superfamily with three distinct subtypes (alpha, garmma and beta/delta). All these subtypes heterodimerize with retinoid X receptor and have different physiological functions. PPARalpha is highly expressed in tissues with high rates of mitochondrial fatty acid oxidation, such as liver, heart, muscle, kidney and cells of the arterial wall. PPARalpha is a major regulator of lipid metabolism and energy homeostasis.\nA cell based assay was used to identify activators of PPARalpha. The assay detects binding of a ligand to PPARalpha leading to its activation, translocation and complementation thus forming a functional enzyme capable of hydrolyzing the substrate molecule and generating chemiluminescent signal.\n2,000 cells in 6 uL/well were dispensed into white wall/solid bottom 1536-well plates using a Multidrop Combi (Thermo Scientific) dispenser. After incubation 37 C and 5% CO2 overnight, 23 nL compound or DMSO only were transferred by a pin tool. The plates were incubated for 6 hr at 37 C and 5% CO2. 3 ul PathHunter detection reagent (Discoverx) was then added to each well and following 60 min incubation at room temperature, chemiluminescence was quantified on a ViewLux CCD-based plate reader.", "values": [
      {"smiles": "CCCCC(CC)COC(=O)c1ccccc1C(=O)O", "note": "(stereo not given)", "Potency": "28.2 µM (active)"},
      {"smiles": "CCOP(=O)(NC(C)C)Oc1ccc(SC)c(C)c1", "note": "(stereo not given)", "max response": "2.22% and -0.0211%"},
      {"smiles": "CCCCC(CC)COC(=O)c1ccccc1C(=O)OCC(CC)CCCC", "note": "(stereo not given)", "max response": "-1.13% and 3.57%"},
      {"smiles": "CC(C)(O)C(=O)Nc1ccc([N+](=O)[O-])c(C(F)(F)F)c1", "max response": "-1.76%"},
      {"smiles": "CC(=O)[O][Hg][c]1ccccc1", "max response": "-13.3% and -4.57%"},
      {"smiles": "CC(C)Oc1cccc(NC(=O)c2ccccc2C(F)(F)F)c1", "max response": "3.69%"},
      {"smiles": "CN(C)[C@@H]1C(=O)C(C(N)=O)=C(O)[C@@]2(O)C(=O)C3=C(O)c4c(O)cccc4[C@@](C)(O)[C@H]3[C@H](O)[C@@H]12", "max response": "-3.16% and 0.185% and -4.32%"},
      {"smiles": "O=[N+]([O-])/N=C1\\NCCN1Cc1ccc(Cl)nc1", "max response": "-0.352%"},
      {"smiles": "O=C(O)C(Cl)Cl", "max response": "-0.693% and -4.76%"},
      {"smiles": "CS(=O)(=O)c1ccc(C(=O)C2C(=O)CCCC2=O)c([N+](=O)[O-])c1", "max response": "-3.08%"},
      {"smiles": "O=S(=O)(O)C(F)(F)C(F)(F)C(F)(F)C(F)(F)F", "max response": "5.33% and 1.27%"},
      {"smiles": "COCCOCCO", "max response": "-0.0911% and 0.363%"},
      {"smiles": "O=C(O)CCCOc1ccc(Cl)cc1Cl", "max response": "5.21%"},
      {"smiles": "Nc1ccc(Cl)cc1N", "max response": "-5.6% and -0.828%"},
      {"smiles": "COC(C)(C)CCCC(C)C/C=C/C(C)=C/C(=O)OC(C)C", "note": "(stereo not given)", "max response": "3.83% and 3.99%"},
      {"smiles": "O=[N+]([O-])c1c2ccccc2cc2ccccc12", "max response": "5.89%"},
      {"smiles": "CCCCCCCCCCCCCCCC[N+](C)(C)C", "max response": "1.77% and -0.579%"},
      {"smiles": "CCO/N=C(\\CC)C1=C(O)CC(c2c(C)cc(C)cc2C)CC1=O", "note": "(stereo not given)", "max response": "-0.461%"},
      {"smiles": "COc1ccc(C(c2ccc(OC)cc2)C(Cl)(Cl)Cl)cc1", "max response": "12.2% and 6.03% and 0.144%"},
      {"smiles": "Nc1ccc(N=Nc2ccccc2)cc1", "max response": "-2.06%"},
      {"smiles": "CCCCOC(=O)c1ccccc1C(=O)OCc1ccccc1", "max response": "-3.94% and -0.0123%"},
      {"smiles": "CCOCCOC(C)=O", "max response": "0.307%"},
      {"smiles": "CC(C)(C)C(O)C(Oc1ccc(Cl)cc1)n1cncn1", "note": "(stereo not given)", "max response": "-0.528%"},
      {"smiles": "Nc1c(Cl)c(Cl)c(Cl)c(Cl)c1Cl", "max response": "-0.704%"},
      {"smiles": "C1CCC(NC2CCCCC2)CC1", "max response": "0.749% and -0.258% and -1.01%"},
      {"smiles": "Clc1cnc(Oc2ccc(Oc3ncc(Cl)cc3Cl)cc2)c(Cl)c1", "max response": "2.8%"},
      {"smiles": "O=C(Nc1ccccc1-c1ccc(Cl)cc1)c1cccnc1Cl", "max response": "0.0876%"},
      {"smiles": "COc1nn(CSP(=S)(OC)OC)c(=O)s1", "max response": "-1.93%"},
      {"smiles": "CCCCCCCCCC(CC)c1ccc(S(=O)(=O)O)cc1", "note": "(stereo not given)", "max response": "1.36%"},
      {"smiles": "O=[N+]([O-])c1c(Cl)c(Cl)cc(Cl)c1Cl", "max response": "0.293%"},
      {"smiles": "OCCCBr", "max response": "-3.35%"},
      {"smiles": "O=C(O)COc1ccccc1", "max response": "-1.23%"},
      {"smiles": "O=S(=O)(O)C(F)(F)C(F)(F)C(F)(F)C(F)(F)C(F)(F)C(F)(F)C(F)(F)C(F)(F)F", "max response": "-0.394% and 4.02%"},
      {"smiles": "Nc1ccc(Cl)cc1", "max response": "8.91%"},
      {"smiles": "O=[N+]([O-])c1cc([N+](=O)[O-])c2ccccc2c1", "max response": "-4.32%"},
      {"smiles": "O=C(O)c1cc(Oc2ccc(C(F)(F)F)cc2Cl)ccc1[N+](=O)[O-]", "max response": "-3.73%"},
      {"smiles": "c1cc2ccc3cccc4ccc(c1)c2c34", "max response": "-3.14% and -4.98%"},
      {"smiles": "CN(C)NC(=O)CCC(=O)O", "max response": "0.401% and -4.12%"},
      {"smiles": "C=CC(=O)NCNC(=O)C=C", "max response": "-3.68% and -5.17%"},
      {"smiles": "C=CCC1=C(C)C(OC(=O)C2C(C=C(C)C)C2(C)C)CC1=O", "note": "(stereo not given)", "max response": "4.18%"}
    ]}
  ]
}
